PubChem BioAssay (NCI)
The panel holds about 83,000 compounds, 20% with a hit somewhere; the sample as a whole holds those more often.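 Testing used 96-well plates and a 48-hour single-concentration exposure. Example: -40 means 40% of the starting cells died.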 Unmarked numbers belong to inactive results. The source made the active and inactive calls. How the source made its calls: active means growth percent below 10; inactive means the rest.

Columns and labels:
Experiment in all cases: NCI-60 one-dose screen, 48 h (100 = growth as untreated, 0 = no growth, -100 = all killed)
Conditions in all cases: 10 µM unless noted
[1] = tested on: NCI-H23 lung
[2] = tested on: NCI-H226 lung
[3] = tested on: NCI-H322M lung
[4] = tested on: HOP-62 NSCLC
[5] = tested on: NCI-H460 lung
[6] = tested on: HOP-92 NSCLC
[7] = tested on: NCI-H522 lung
[8] = tested on: A549/ATCC NSCLC
[9] = tested on: 786-0 renal
[10] = tested on: COLO 205 colon
[11] = tested on: DU-145 prostate
[12] = tested on: K-562 leukemia
[13] = tested on: MALME-3M melanoma
[14] = tested on: MDA-MB-231 breast
[15] = tested on: RXF 393 renal
[16] = tested on: SF-268 CNS
[17] = tested on: SF-295 CNS
[18] = tested on: SF-539 CNS
[19] = tested on: UACC-257 melanoma
[20] = tested on: M14 melanoma

Row | SMILES | growth [1] | growth [2] | growth [3] | growth [4] | growth [5] | growth [6] | growth [7] | growth [8] | growth [9] | growth [10] | growth [11] | growth [12] | growth [13] | growth [14] | growth [15] | growth [16] | growth [17] | growth [18] | growth [19] | growth [20]
1 | COc1ccc(/C=C\c2nc3ccccc3s2)cc1OP(=O)(O)O | 43.4% | 66.3% | 59.8% | 49.3% | 20.7% | 90.2% | 12.5% | 42.3% | 64.7% | 112% | 29.1% | 10.4% | 71.3% | 49.2% | 2.73% (active) | 60.2% | 40.8% | -10.2% (active) | 83.1% | 25.5%
2 | C(=C\c1n(Cc2ccc3ccccc3c2)c(-c2ccccc2)c(-c2ccccc2)[n+]1Cc1ccc2ccccc2c1)/c1ccccc1 | -80.2% (active) | -74.9% (active) | -5.86% (active) | -84.5% (active) | -84.1% (active) | -81.8% (active) | -62.3% (active) | -62.4% (active) | -78.2% (active) | -70.5% (active) | -97% (active) | -22.3% (active) | -86.9% (active) | -95% (active) | -93.5% (active) | -68.5% (active) | -95.9% (active) | -91.9% (active) | -69.2% (active) | -72.2% (active)
3 | C=C1C(=O)O[C@H]2[C@H]1CC/C(COC(=O)CCCc1c[nH]c3ccccc13)=C\CC[C@@]1(C)O[C@@H]21 | 65.9% | 76.7% | 104% | 89.8% | 85.9% | 44.6% | 39.9% | 72% | 14.2% | 64.8% | 49.6% | -9.04% (active) | 86.4% | 35.4% | 32.7% | 60.8% | 82% | 41.7% | 64.1% | 53.1%
4 | C[C@H]1[C@H](C)CC[C@]2(CO)CC[C@]3(C)C(=CC[C@@H]4[C@@]5(C)CCCNC(C)(C)[C@@H]5CC[C@]43C)[C@H]12 | 36.1% | -99% (active) | -17.9% (active) | -23.1% (active) | -83.3% (active) | -5.92% (active) | -77.8% (active) | 12% | -81% (active) | -78.3% (active) | -17.4% (active) | -49.1% (active) | -71.9% (active) | -54.8% (active) | -27.9% (active) | 5.71% (active) | -64.6% (active) | -36.5% (active) | -36.9% (active) | -73.2% (active)
5 | COc1cccc(NC(=O)c2cccc(-c3cc(=O)c4c(OC)c(OC)c(OC)cc4o3)c2)c1 | 63.1% | 63.3% | 80.1% | 59.5% | 60.1% | 41.9% | 46.6% | 62.8% | 68.9% | 68.3% | 71.8% | 40.3% | 84.8% | 59.6% | 47.9% | 63.1% | 70.8% | 77.5% | 92.4% | 73.5%
6 | CCCCCCc1nc2nc(Cl)c(Cl)nc2[nH]1 | 34.8% | 63.2% | 96% | 88.1% | 52.7% | -13.8% (active) | 32.6% | 53.2% | 65.8% | 102% | 72.5% | 39% | 46.6% | 89.4% | 90.4% | 83.3% | 58% | 65.3% | 54.9% | 89.6%
7 | C=CCn1c(SCC(=O)Nc2ccc(C(=O)/C=C/c3cc(OC)c(OC)c(OC)c3)cc2)nnc1-c1cc(OC)c(OC)c(OC)c1 | 55.2% | 35.9% | 85.5% | 55% | 31.4% | 82.2% | 47% | 47.2% | 53.6% | 41.2% | 24.2% | 6.9% (active) | 92.4% | 49.3% | 21.4% | 34.9% | 60.4% | 4.95% (active) | 64.1% | 18.6%
8 | NNC(=O)/C(=C\c1ccc([N+](=O)[O-])cc1)CC(=O)c1ccc(Cl)c(Cl)c1 | 91.6% | 69.2% | 84.3% | 83.3% | 90.5% | 103% | 77.2% | 78.9% | 92.9% | 100% | 88.7% | 88.8% | 94.3% | 89% | 97.8% | 65.1% | 93.6% | 98.1% | 91.1% | 85.6%
